# Data reported in the supplement of paper PMC8728848.
# This is one part of a sample in which the strongest signals are shown more often than they occur.
# B1: SSR1 (Sclerotium rolfsii), A0A0M3KL30 (protein)
# chain: TYKITVRVYQTNPDAFFHPVEKTVWKYANGGTWTITDDQHVLTMGGSGTSGTLRFHADNGESFTATFGVHNYKRWCDIVTNLAADETGMVINQQYYSQKNREEARERQLSNYQVKNAKGRNFQIVYTEAEGNDLHANLIIG
# Legend:
# Assay in all cases: glycan array binding signal (z-score within array); higher = stronger binding
# Conditions in all cases: glycan notation: IUPAC condensed, linker removed
# [1] = target: Fuc(a1-2)Gal(b1-3)GalNAc(b1-4)[Neu5Ac(a2-3)]Gal(b1-4)Glc
# How it was run: (§1)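 From the Consortium for Functional Glycomics database, 3228 arrays were curated, keeping only those whose protein sequence was available. Binding is given as a within-array Z-score averaged across arrays sharing a protein sequence and across linkers. Negative Z-scores can be read as non-binding.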
# [2] = target: Fuc(a1-2)Gal(b1-3)GlcNAc(b1-3)[Gal(b1-4)GlcNAc(b1-6)]Gal(b1-4)Glc
# How it was run: as §1
# [3] = target: Fuc(a1-2)Gal(b1-4)GlcNAc(b1-3)Gal(b1-4)GlcNAc
# How it was run: as §1
# [4] = target: Fuc(a1-2)Gal(b1-4)GlcNAc(b1-3)[Fuc(a1-3)[Gal(b1-4)]GlcNAc(b1-6)]Gal(b1-4)Glc
# How it was run: as §1
# [5] = target: Fuc(a1-2)Gal(b1-4)[Fuc(a1-3)]GlcNAc(b1-3)Gal(b1-4)[Fuc(a1-3)]GlcNAc
# How it was run: as §1
# [6] = target: Fuc(a1-2)[Gal(a1-3)]Gal(b1-4)GlcNAc(b1-3)[Fuc(a1-2)[Gal(a1-3)]Gal(b1-4)GlcNAc(b1-6)]GalNAc
# How it was run: as §1
# [7] = target: Fuc(a1-2)[Gal(a1-3)]Gal(b1-4)GlcNAc(b1-6)GalNAc
# How it was run: as §1
# [8] = target: Fuc(a1-2)[GalNAc(a1-3)]Gal(b1-3)GlcNAc(b1-2)Man(a1-3)[Fuc(a1-2)[GalNAc(a1-3)]Gal(b1-3)GlcNAc(b1-2)Man(a1-6)]Man(b1-4)GlcNAc(b1-4)GlcNAc
# How it was run: as §1
# [9] = target: Fuc(a1-2)[GalNAc(a1-3)]Gal(b1-4)GlcNAc(b1-3)Gal(b1-4)GlcNAc
# How it was run: as §1
# [10] = target: Fuc(a1-3)[Gal(b1-4)]GlcNAc(b1-2)Man(a1-3)[Fuc(a1-3)[Gal(b1-4)]GlcNAc(b1-2)Man(a1-6)]Man(b1-4)GlcNAc(b1-4)[Fuc(a1-6)]GlcNAc
# How it was run: as §1
# [11] = target: Fuc(a1-3)[Gal(b1-4)]GlcNAc(b1-6)GalNAc
# How it was run: as §1
# [12] = target: Gal(a1-3)Gal(b1-4)GlcNAc(b1-2)Man(a1-3)[Gal(a1-3)Gal(b1-4)GlcNAc(b1-2)Man(a1-6)]Man(b1-4)GlcNAc(b1-4)GlcNAc
# How it was run: as §1
# [13] = target: Gal(b1-3)[Fuc(a1-4)]GlcNAc
# How it was run: as §1
# [14] = target: Gal(b1-3)[Neu5Ac(a2-6)]GalNAc
# How it was run: as §1
# [15] = target: Gal(b1-4)GlcNAc(b1-2)Man(a1-3)[Gal(b1-4)GlcNAc(b1-2)Man(a1-6)]Man(b1-4)GlcNAc(b1-4)GlcNAc
# How it was run: as §1
# [16] = target: Gal(b1-4)GlcNAc(b1-2)Man(a1-3)[Gal(b1-4)GlcNAc(b1-2)Man(a1-6)][GlcNAc(b1-4)]Man(b1-4)GlcNAc(b1-4)[Fuc(a1-6)]GlcNAc
# How it was run: as §1
# [17] = target: Gal(b1-4)GlcNAc(b1-2)Man(a1-3)[GlcNAc(b1-4)][Gal(b1-4)GlcNAc(b1-2)Man(a1-6)]Man(b1-4)GlcNAc(b1-4)GlcNAc
# How it was run: as §1
# [18] = target: Gal(b1-4)GlcNAc(b1-2)Man(a1-6)Man(b1-4)GlcNAc(b1-4)GlcNAc
# How it was run: as §1
# [19] = target: Gal(b1-4)GlcNAc(b1-2)Man(a1-6)[GlcNAc(b1-2)Man(a1-3)]Man(b1-4)GlcNAc(b1-4)GlcNAc
# How it was run: as §1
# [20] = target: Gal(b1-4)GlcNAc(b1-3)Gal(b1-3)GalNAc
# How it was run: as §1
# [21] = target: Gal(b1-4)GlcNAc(b1-3)Gal(b1-4)GlcNAc(b1-3)Gal(b1-4)GlcNAc(b1-2)[Gal(b1-4)GlcNAc(b1-3)Gal(b1-4)GlcNAc(b1-3)Gal(b1-4)GlcNAc(b1-6)]Man(a1-6)[Gal(b1-4)GlcNAc(b1-3)Gal(b1-4)GlcNAc(b1-3)Gal(b1-4)GlcNAc(b1-2)Man(a1-3)]Man(b1-4)GlcNAc(b1-4)[Fuc(a1-6)]GlcNAc
# How it was run: as §1
# [22] = target: Gal(b1-4)GlcNAc(b1-3)Gal(b1-4)GlcNAc(b1-3)GalNAc
# How it was run: as §1
# Gal6S(b1-4)Glc = target: Gal6S(b1-4)Glc
# How it was run: as §1
# Gal6S(b1-4)GlcNAc = target: Gal6S(b1-4)GlcNAc
# How it was run: as §1
# [23] = target: GlcNAc(a1-3)Gal(b1-4)GlcNAc
# How it was run: as §1
# [24] = target: GlcNAc(a1-4)Gal(b1-4)GlcNAc
# How it was run: as §1
# [25] = target: GlcNAc(a1-4)Gal(b1-4)GlcNAc(b1-3)Gal(b1-4)Glc
# How it was run: as §1
# [26] = target: GlcNAc(a1-4)Gal(b1-4)GlcNAc(b1-3)Gal(b1-4)GlcNAc
# How it was run: as §1
binder,measurement,setting,value
B1,glycan array binding signal (z-score),[1],-0.338
same,glycan array binding signal (z-score),[2],-0.321
same,glycan array binding signal (z-score),[3],-0.335
same,glycan array binding signal (z-score),[4],-0.328
same,glycan array binding signal (z-score),[5],-0.306
same,glycan array binding signal (z-score),[6],-0.325
same,glycan array binding signal (z-score),[7],-0.34
same,glycan array binding signal (z-score),[8],0.338
same,glycan array binding signal (z-score),[9],0.292
same,glycan array binding signal (z-score),[10],-0.33
same,glycan array binding signal (z-score),[11],-0.33
same,glycan array binding signal (z-score),[12],-0.321
same,glycan array binding signal (z-score),[13],-0.333
same,glycan array binding signal (z-score),[14],0.823
same,glycan array binding signal (z-score),[15],-0.338
same,glycan array binding signal (z-score),[16],-0.334
same,glycan array binding signal (z-score),[17],-0.342
same,glycan array binding signal (z-score),[18],-0.337
same,glycan array binding signal (z-score),[19],3.01
same,glycan array binding signal (z-score),[20],1.12
same,glycan array binding signal (z-score),[21],-0.33
same,glycan array binding signal (z-score),[22],0.602
same,glycan array binding signal (z-score),Gal6S(b1-4)Glc,-0.323
same,glycan array binding signal (z-score),Gal6S(b1-4)GlcNAc,-0.336
same,glycan array binding signal (z-score),[23],3.12
same,glycan array binding signal (z-score),[24],3.11
same,glycan array binding signal (z-score),[25],3.37
same,glycan array binding signal (z-score),[26],4.43
